Laboratory results from PubChem BioAssay AID1159580 (chemical genetic matrix, 2015).
Screen size: about 5,500 compounds; about 2,000 (36%) were called active. Roughly 18% stayed inconclusive and do not appear here. Cut-off read from the data, not from the text of the source: active = normalized growth mostly below about 0.91 (no sharp cut-off); inconclusive = no clear call, values can overlap the other calls; inactive = mostly above about 0.92. The list shows a part of the results.

Assay: chemical genetic growth profiling, strain panel (AID 1159580);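 note: tested at 20 µM; growth read once vehicle control cultures reached saturation at 30 °C; 1 = growth at the plate median or of vehicle wells; lower values mean less growth of the strain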
Conditions: S. cerevisiae deletion strains, growth OD

Measured: normalized growth

CN1CCCC(n2nc(Cc3ccc(Cl)cc3)c3ccccc3c2=O)CC1 (stereo not given)
inactive: locus YAL021C, strain ccr4, active compounds read low 1.01 | locus YAL026C, strain drs2, active compounds read low 1 | locus YAL030W, strain snc1, active compounds read low 0.999 | locus YBL061C, strain skt5, active compounds read low 1 | locus YBR009C, strain hhf1, active compounds read low 0.93 | locus YBR023C, strain chs3, active compounds read low 1.02 | locus YBR171W, strain sec66, active compounds read low 0.989 | locus YBR231C, strain swc5, active compounds read low 0.984 | locus YBR279W, strain paf1, active compounds read low 1.02 | locus YCL011C, strain gbp2, active compounds read low 0.989 | locus YCL016C, strain dcc1, active compounds read low 1.04 | locus YCL061C, strain MRC1, active compounds read low 0.968 | locus YCL069W, strain vba3, active compounds read low 0.988 | locus YCR088W, strain abp1, active compounds read low 0.991 | locus YDL005C, strain med2, active compounds read low 0.999 | locus YDL040C, strain nat1, active compounds read low 1 | locus YDR001C, strain nth1, active compounds read low 1 | locus YDR069C, strain doa4, active compounds read low 0.996 | locus YDR159W, strain sac3, active compounds read low 0.912 | locus YDR195W, strain ref2 0.972 | locus YDR297W, strain sur2, active compounds read low 0.99 | locus YDR334W, strain swr1, active compounds read low 0.981 | locus YDR335W, strain msn5, active compounds read low 1.01 | locus YDR392W, strain spt3, active compounds read low 0.772 | locus YEL003W, strain gim4, active compounds read low 0.948 | locus YEL037C, strain rad23, active compounds read low 0.992 | locus YEL061C, strain CIN8 (second series), active compounds read low 0.983 | locus YER015W, strain faa2, active compounds read low 0.966 | locus YER016W, strain bim1, active compounds read low 1.03 | locus YER111C, strain swi4, active compounds read low 1.01 | locus YER155C, strain BEM2 (second series), active compounds read low 0.884 | locus YFR010W, strain ubp6, active compounds read low 0.941 | locus YGL167C, strain pmr1, active compounds read low 0.982 | locus YGL173C, strain kem1, active compounds read low 0.964 | locus YGL227W, strain vid30, active compounds read low 1 | locus YGL240W, strain doc1, active compounds read low 0.942 | locus YGL253W, strain hxk2, active compounds read low 1.02 | locus YHR013C, strain ard1, active compounds read low 0.994 | locus YHR027C, strain rpn1, active compounds read low 0.944 | locus YHR030C, strain SLT2, active compounds read low 1.03 | locus YHR079C, strain IRE1, active compounds read low 1.02 | locus YHR142W, strain chs7, active compounds read low 1.02 | locus YJL092W, strain hpr5, active compounds read low 0.981 | locus YJL095W, strain BCK1 (second series), active compounds read low 0.996 | locus YJL095W, strain BCK1, active compounds read low 0.979 | locus YJL115W, strain asf1, active compounds read low 1.02 | locus YJL129C, strain trk1, active compounds read low 1.07 | locus YJL154C, strain vps35, active compounds read low 0.992 | locus YJL164C, strain tpk1, active compounds read low 0.964 | locus YJL166W, strain qcr8, active compounds read low 0.96 | locus YJL187C, strain SWE1, active compounds read low 1.01 | locus YJR066W, strain TOR1, active compounds read low 0.99 | locus YKL160W, strain elf1, active compounds read low 1.04 | locus YKR026C, strain gcn3, active compounds read low 0.995 | locus YKR091W, strain srl3, active compounds read low 1 | locus YLL001W, strain dnm1, active compounds read low 0.958 | locus YLL026W, active compounds read low 1 | locus YLL041C, strain sdh2, active compounds read low 0.99 | locus YLR027C, strain aat2, active compounds read low 1.01 | locus YLR113W, strain HOG1, active compounds read low 0.975 | locus YLR221C, strain rsa3, active compounds read low 0.954 | locus YLR258W, strain gsy2, active compounds read low 1.02 | locus YLR262C, strain YPT6 (second series), active compounds read low 1.06 | locus YLR320W, strain mms22, active compounds read low 0.905 | locus YLR342W, strain FKS1, active compounds read low 1 | locus YLR357W, strain rsc2, active compounds read low 0.949 | locus YLR370C, strain arc18, active compounds read low 1.02 | locus YLR384C, strain iki3, active compounds read low 0.996 | locus YML120C, strain ndi1, active compounds read low 0.95 | locus YMR058W, strain fet3, active compounds read low 0.961 | locus YMR125W, strain sto1, active compounds read low 0.983 | locus YMR129W, active compounds read low 1 | locus YMR205C, strain PFK2, active compounds read low 0.981 | locus YMR231W, strain pep5, active compounds read low 1 | locus YNL071W, strain lat1, active compounds read low 0.993 | locus YNL183C, strain NPR1, active compounds read low 0.975 | locus YNL209W, strain ssb2, active compounds read low 0.993 | locus YNL248C, strain rpa49, active compounds read low 1 | locus YNL322C, strain KRE1 (second series), active compounds read low 1.01 | locus YNR049C, strain mso1, active compounds read low 1 | locus YOR001W, strain rrp6, active compounds read low 0.902 | locus YOR070C, strain gyp1, active compounds read low 1.01 | locus YOR080W, strain dia2, active compounds read low 0.98 | locus YOR083W, strain WHI5, active compounds read low 0.966 | locus YOR106W, strain vam3, active compounds read low 0.993 | locus YOR231W, strain MKK1, active compounds read low 0.993 | locus YOR265W, strain rbl2, active compounds read low 0.998 | locus YOR270C, strain vph1, active compounds read low 0.93 | locus YOR290C, strain snf2, active compounds read low 1.01 | locus YPL051W, strain arl3, active compounds read low 1.05 | locus YPL078C, strain atp4, active compounds read low 1.01 | locus YPL106C, strain sse1, active compounds read low 1.08 | locus YPL240C, strain hsp82, active compounds read low 1 | locus YPL256C, strain CLN2, active compounds read low 1.01
active: locus YDR137W, strain rgp1, active compounds read low 1.25 [resistant]
